Screening data deposited in PubChem BioAssay by National Center for Advancing Translational Sciences (NCATS).
Compounds with a hit are over-represented: about 2.3% of the library has one in this group of screens.
Giardia killer – kills Giardia lamblia. Giardia lamblia trophozoite viability. activity change, % at 7.66 µM, hits read low. actives 0.15% (n = 340,000); in the data active = activity change below about -80%; inconclusive = between about -30% and that limit;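 note: parasites exposed to compound for two days anaerobically before the ATP read; % is set by controls: 0 for no effect and ±100 for the full control effect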
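Trophozoite viability was measured as ATP-dependent luminescence, read 15-30 min after reagent addition. Before that, parasites at 100 cells/well were exposed to compounds for 48 h, anaerobically, at 37 deg C.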
Nrf2 ARE act – activators of Nrf2 (ARE) signaling; AREc32 ARE-luciferase reporter (MCF7-derived line), luminescence, 24 h; Potency, µM (highest dose often 46.1 µM), for inactives: at the top dose activation, hits mostly activators; actives 0.31% (n = 410,000); note: potency is the fitted concentration of half-maximal effect; % of control where 0% means no effect; nearly all actives have a fitted effect of over 65% in size
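Nrf2 activation is followed as ARE-luciferase induction in the AREc32 line after one day of compound treatment; luminescence is read with Steady-Glo.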
Apoferritin bind – binds horse apoferritin like a general anesthetic. P02791. apoferritin/1-aminoanthracene competitive binding, fluorescence. Potency, µM (titrated, usually from 77.5 µM), inactives show at the highest dose activity change, negative = displacement, hits mostly inhibitors. actives 0.074% (n = 350,000); note: potency is the fitted concentration of half-maximal effect; % is set by controls: 0 for no effect and ±100 for the full control effect; nearly all actives have a fitted effect of over 20% in size
Target sequence (P02791 2-175 limits assumed): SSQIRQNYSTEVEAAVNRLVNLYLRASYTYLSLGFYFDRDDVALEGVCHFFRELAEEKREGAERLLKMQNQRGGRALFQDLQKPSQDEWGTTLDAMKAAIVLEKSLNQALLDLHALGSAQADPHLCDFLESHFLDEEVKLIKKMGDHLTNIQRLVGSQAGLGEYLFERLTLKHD
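10 uM apoferritin + 50% sat. 1-AMA, PBS; cpd 10 min RT; Ex380/Em535 endpoint; normalized to free probe vs complex; 4-param Hill fit; propofol titration as pos. ctrl.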
Nrf2 inh – inhibitors of Nrf2 signaling. A549 ARE-Fluc reporter, luciferase luminescence, 18-24 h. Potency, µM (top dose mostly 46 µM), for the others: at the highest dose activity change, negative = inhibition, usual class: inhibitors. actives 2.1% (n = 360,000). AID 504444; note: potency is the fitted concentration of half-maximal effect; % is set by controls: 0 for no effect and ±100 for the full control effect; nearly all actives have a fitted effect of over 60% in size
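Nrf2 activity is the BugLite luminescence, read 15 min after reagent at room temperature, following CellTiter-Fluor cytotoxicity readout (30 min, 37C). Compound titrations were applied for 18-24 h to 5000 A549 ARE_Fluc cells/well in 5% FBS OPTI-MEM.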
IDH1 R132H inh – inhibitors of human mutant IDH1 R132H; actives 0.093% (n = 390,000); Potency, µM (doses to about 76.6 µM), without a hit: at the highest dose activity change, negative = inhibition, usual class: inhibitors; O75874; IDH1-R132H enzyme, NADPH consumption, diaphorase/resazurin fluorescence; note: potency is the fitted concentration of half-maximal effect; % is set by controls: 0 for no effect and ±100 for the full control effect; nearly all actives have a fitted effect of over 65% in size
Target sequence (O75874 whole entry R132H, stated change not applied): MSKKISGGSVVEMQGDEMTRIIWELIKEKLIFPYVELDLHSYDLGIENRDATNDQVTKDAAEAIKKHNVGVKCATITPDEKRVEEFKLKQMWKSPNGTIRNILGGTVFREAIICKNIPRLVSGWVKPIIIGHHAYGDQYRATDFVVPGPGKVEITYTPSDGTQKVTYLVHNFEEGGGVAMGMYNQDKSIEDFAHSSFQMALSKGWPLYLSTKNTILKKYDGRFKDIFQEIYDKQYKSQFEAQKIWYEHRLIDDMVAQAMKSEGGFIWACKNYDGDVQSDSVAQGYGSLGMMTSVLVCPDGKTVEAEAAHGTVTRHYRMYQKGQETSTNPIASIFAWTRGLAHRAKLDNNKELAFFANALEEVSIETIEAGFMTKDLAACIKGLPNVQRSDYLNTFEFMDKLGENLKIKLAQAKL
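IDH1-R132H (0.5 ug/mL) preincubated 30 min with compound, then NADPH (0.016 mM) and alpha-KG (2 mM) added; 80 min at RT, pH 7.5. Remaining NADPH coupled via diaphorase/resazurin to fluorescence (540/590 nm); concentration-response curves normalized to no-enzyme control.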
A549 tox – A549 cytotoxicity, counter-screen for Nrf2 inhibitors. A549 ARE-Fluc cells, CellTiter-Fluor viability, 18-24 h. Potency, µM (titrated, usually from 46 µM), for inactives: at the top dose activity change, negative = cytotoxicity, most hits filed as inhibitors. actives 0.16% (n = 390,000). AID 504648; note: potency is the fitted concentration of half-maximal effect; % is set by controls: 0 for no effect and ±100 for the full control effect
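A549 ARE-Fluc cells in 5% FBS OPTI-MEM, 5000 cells/well, rested 2 h then exposed to compounds in concentration-response for 18-24 h at 37 °C. Viability by CellTiter-Fluor fluorescence (Ex 405/Em 525) after 30 min; luciferase luminescence (BugLite, 15 min, RT) read afterwards.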
* hit, by the source's call; i = inactive; u = inconclusive; x = no result shown; ! = not confirmed by another sample; [ ] = another dose, or the depositor's remark. Unless noted, calls come from the whole dose curve; as a rule, active = well fitted curve in the direction sought with a large enough effect; inconclusive = small, poorly fitted or top-dose-only effect, or another doubt; inactive = no such curve, though single readings can be large; an effect the other way counts as inactive or inconclusive.

SMILES | Giardia killer | Nrf2 ARE act | Apoferritin bind | Nrf2 inh | IDH1 R132H inh | A549 tox
COc1ccc(C2c3c(nc(C)[nH]c3=O)Oc3ccc4ccccc4c32)cc1OC (stereo unspecified) | x | x | x | -7% | x | 14%
c1ccc2c(c1)ccc1ncccc12 | 6 | 0% | -8% | 4% | 1% | 5%
COc1ccc(S(=O)(=O)Cc2ccc(C(=O)NC3CCCCC3)o2)cc1 | 39 | 0% | -6% | 15µM*! | 6% | 1%
CCc1nc(SCC(=O)Nc2cc(OC)ccc2OC)c2c(C)c(C)sc2n1 | 1 | 0% | -3% | 15µM* | 4% | -22%
COc1ccc(S(=O)(=O)N2CCN(c3ccccc3)CC2)cc1C(=O)N1CCCC1 | 16 | 0% | -8% | u | -1% | -4%
CC(C)(c1ccccc1)c1ccc(OCCCNCCO)cc1 | 8 | 6% | 11µM* | -2% | 6% | -7%
CCOc1ccc(NC(=NCc2ccc3c(c2)OCO3)SC2CC(=O)N(c3ccc(OCC)cc3)C2=O)cc1 (stereo unspecified) | 0 | 0% | -4% | 15µM* | 2% | -27%
O=c1cc(-c2ccccc2)nc2c(Cl)cc(Cl)cn12 | x | 4µM* | x | x | -4% | x
CC(=O)N1c2ccc(S(=O)(=O)N3CCC(C(=O)Nc4ccc(C)cn4)CC3)cc2CC1C (stereo unspecified) | 12 | 0% | -11% | 15µM* | -3% | -10%
CCCCc1c(C)nc2c(-c3ccc(Cl)cc3)c(C)[nH]n2c1=O | x | 0% | -15% | 5.8µM* | -14% | -6%
O=C(Nc1ccc(S(=O)(=O)N2CCCC2)cc1)c1ccc([N+](=O)[O-])o1 | -81* | u | x | u | 2% | u
CC(C)c1csc(CN2CCCC(CCC(=O)NCc3ccccc3F)C2)n1 (stereo unspecified) | 17 | 0% | -16% | -9% | 1% | 13%
O=C(NCc1ccccc1Cl)c1ccc(Nc2nc3ccccc3n3nnnc23)cc1 | 10 | 6% | 2% | u | 6% | 2%
O=C1C=C(N(CCO)Cc2ccccc2)c2ccccc2C1=O | 0 | -3% | -15% | 21µM* | 21% | 23µM*
Cc1cc(/C=C2\SC(=O)NC2=O)c(C)n1-c1ccc(N(C)C)cc1 | 22 | 6% | -3% | 6% | 2% | 1%
O=c1cc2oc3cc(O)c(O)cc3c(-c3ccccc3[N+](=O)[O-])c-2cc1O | u | 0% | 230% | 3.3µM* | 10% | 5.2µM*
O=C(Nc1ccc(N2CCCCCC2)cc1)c1ccccc1Cl | 6 | 1% | u | u | 7% | -15%
CC(C)(C)n1nnnc1C(c1cccs1)N1CCN(c2ccccc2)CC1 (stereo unspecified) | -4 | 0% | -13% | 23µM* | -1% | u
Cc1ccc(-n2c(O)c(C=Nc3cc(C)on3)c3ccccc3c2=O)c(C)c1 | 22 | 0%[9.22 µM] | 45% | 23µM* | -7% | u
COC(=O)Cn1c(SCCOc2ccccc2OC)nc2ccccc21 | x | 2% | -10% | u | 12% | 0%
CCN(c1ccccc1)S(=O)(=O)c1ccc(C(=O)Nc2cccc(C)n2)cc1 | -4 | 0% | x | 18µM* | -5% | -18%
COc1ccc(-c2noc(CCCC(=O)N3CCN(c4cc(C)ccc4C)CC3)n2)cc1 | 47 | 4% | x | u | 2% | -6%
O=C(NNc1nc(-c2ccc(F)cc2)cs1)c1ccccc1 | -20 | -1% | -1% | 15µM* | 3% | u
Cc1ccc(C(=O)CN2C(=O)c3ccccc3S2(=O)=O)cc1 | u | -3% | -4% | 21µM* | 2% | -4%
O=C(Cn1ncc2c3ccccc3n(Cc3cccc(Cl)c3)c2c1=O)NC1CCCCCC1 | x | -1% | -2% | 20% | 9% | 5%
SMILES | Giardia killer | Nrf2 ARE act | Apoferritin bind | Nrf2 inh | IDH1 R132H inh | A549 tox
Cc1cc(C(=O)COc2cccnc2[N+](=O)[O-])c(C)n1Cc1cccs1 | -94* | 0% | -23% | u | 9% | -3%
Cc1sc(NC(=O)c2ccco2)c(C(c2cccnc2)N2CCN(CCO)CC2)c1C (stereo unspecified) | -1 | 2% | -3% | 2% | 5% | 10%
Cc1cc(C)cc(NC(=O)CCS(=O)(=O)c2ccc3c(c2)oc(=O)n3C)c1 | x | 0% | 3% | 2% | 13% | 4%
CCN1CCN(C(=O)c2cc3ccc(OC)cc3[nH]2)CC1 | -19 | 0% | 2% | u | -6% | -5%
Cc1occc1-c1nnc(SCC(=O)c2ccc(F)cc2)n1Cc1ccco1 | 2 | 0% | 0% | -20% | 6% | -5%
COc1ccc(Cn2nnnc2C(CC(C)C)N2CCN(c3ccccc3)CC2)cc1 (stereo unspecified) | -21 | -1% | 115% | x | 9% | 0%
Nc1ccc(S(=O)(=O)N2CCN(S(=O)(=O)c3c(F)cccc3F)CC2)cc1 | x | x | x | -1% | x | 1%
O=S(=O)(c1ccc2c(c1)OCCO2)N1CCN(S(=O)(=O)c2ccc(Cl)cc2F)CC1 | x | x | x | 4% | x | -1%
CCCc1nc(SCC(=O)N2CCc3ccccc3C2)c2ccccc2n1 | 1 | 6% | u | 23µM* | 1% | u
COc1ccccc1Cc1nc2ccccc2nc1SCC(=O)N(C)c1ccc(F)cc1 | x | 0% | 2% | x | -17% | -5%
Cc1ccc(NS(=O)(=O)c2c(C)nc3sc(C)c(C)n3c2=O)cc1F | x | 3% | u | 21µM* | -17% | 1%
O=C(c1cnn2c(C(F)F)cc(-c3ccccc3)nc12)N1CCc2ccccc2C1 | 7 | 0% | -6% | 23µM* | -12% | u
Cc1cccc(CN2CCN([C@H]3CS(=O)(=O)N[C@@H]3COCc3ccccc3)CC2)c1 | x | 1% | x | x | x | x
Cc1ccc(-n2nc3c(=O)n(C(C)C(=O)NCc4ccccc4Cl)nc(C)c3c2C)cc1 (stereo unspecified) | -10 | 0% | u | 15µM* | -7% | -16%
O=[N+]([O-])c1cccc(S(=O)(=O)N2CCN(c3nc(-c4cccs4)nc4ccccc34)CC2)c1 | -11 | x | x | 0% | x | 0%
Cn1c(=O)c2cc(S(=O)(=O)NCCC(=O)N3CC=C(c4ccccc4)CC3)ccc2n(C)c1=O | -12 | 0% | u | 15µM* | 11% | -6%
O=C(/C(C=Nc1cccc(C(F)(F)F)c1)=C(/O)c1ccco1)C(F)(F)F | 1 | 7.9µM* | u | 27% | 9% | 7%
